Screens (PubChem)
DSG3 Ab inh – inhibitors of pemphigus antibody binding to DSG3, primary screen, biochemical, bead-based, flow cytometry, scFv-GFP | DSG3-coupled beads, scFv-anti-DSG3-GFP binding; hits give low values | binding (percent of control), % at 10 µM | 310,000 tested, 0.48% active;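 active means binding more than 3 SD below its plate's average and above zero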;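 further: hits lower antibody fragment binding to DSG3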
DAGLB inh – DAGLB lipase inhibitors, primary screen, biochemical, fluorescence, HTS. 340,000 tested, 0.059% active. HEK293T DAGLB membrane lysate, EnzChek fluorogenic substrate. inhibition, % at 5.17 µM; in the data active means inhibition above about 34%;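 further: 0% = enzyme with vehicle and 100% = wells lacking enzyme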
MsrA inhibitor – bovine MsrA enzyme inhibitors, primary screen, biochemical, absorbance, HTS; purified bovine MsrA, absorbance read-out; inhibition, % at 15.5 µM; 360,000 tested, 0.75% active; in the data active means inhibition above about 4.5%;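 further: 0% = vehicle wells with enzyme and 100% = reference inhibitor wells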
bovine MsrA act – bovine MsrA enzyme activators, primary screen, biochemical, absorbance, HTS. AID 602163, 2012. purified bovine MsrA, absorbance read-out. 360,000 tested, 0.3% active. activation, % at 10.6 µM; in the data active means activation above about 7.5%;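 further: 0% = vehicle and 100% = reference activator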
rCAG binder – binders of r(CAG) RNA repeats, primary screen, biochemical, fluorescence; inhibition, % at 3 µM; 370,000 tested, 1.3% active; AID 651821, 2012; r(CAG) RNA repeat, TO-PRO-1 dye displacement fluorescence;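 active means inhibition above the plate cutoff, the mean of all test compounds on that plate plus 3 SD, cut at about 35% in these data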;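 further: 0% = DMSO alone and 100% = 100 µM mitoxantrone as full dye displacement; higher means more dye released from RNA so lower well fluorescence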
NadD block – inhibitors of S. aureus NadD, primary screen, biochemical, colorimetric, uHTS. purified NadD enzyme, colorimetric absorbance read-out. inhibition, % at 20 µM. 360,000 tested, 0.78% active. AID 602399, 2012; in the data active means inhibition above about 26%
rCAG bind conf – small molecules binding CAG repeat RNA – biochemical, fluorescence, confirmation; AID 652065, 2013; 4,300 tested, 70% active; shares compounds with rCAG binder; r(CAG) RNA repeat, TO-PRO-1 dye displacement fluorescence; inhibition, % at 3 µM;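 active means inhibition above a per-plate cutoff, the mean inhibition of sample wells plus 3 SD, cut at about 35% in these data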;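 further: loss of TO-PRO-1 fluorescence as compound displaces dye from 1x1 AA loop RNA; 0% = DMSO only wells and 100% = 100 µM mitoxantrone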
dCAG dye counter – displacement of TO-PRO-1 from CAG DNA duplex, counter-screen for rCAG RNA repeat binder project, biochemical, fluorescence, TO-PRO-1 dye, d(CAG) DNA oligo. shares compounds with rCAG binder. d(CAG) DNA oligo TO-PRO-1 dye displacement. inhibition, % at 3 µM. 4,300 tested, 94% active. AID 652068, 2013;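 active means inhibition above its plate's cutoff, the mean test-well inhibition plus 3 SD, cut at about 4.8% in these data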;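 further: 0% = DNA dye mix with DMSO and 100% = 100 µM mitoxantrone; hits displace the dye from DNA and so lower well fluorescence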
* = called active by the depositor; . = no result given. Sampled rows, rich in hits. Any-hit rate of the full collection: about 3.2%.

SMILES	DSG3 Ab inh	DAGLB inh	MsrA inhibitor	bovine MsrA act	rCAG binder	NadD block	rCAG bind conf	dCAG dye counter
O=S(=O)(Nc1cccc(CO)c1)c1cccs1	100.7	.	0.2	-1.7	2.3	-4.6	.	.
O=S(=O)(Nc1cccc2c1ccc1cccn12)c1cccs1	98.6	4.0	1.7	-4.3	38.3*	6.3	32.3	12.8*
COc1ccc(CCN(Cc2cccs2)S(=O)(=O)c2ccc(C)c(C)c2)cc1OC	.	.	.	.	7.0	.	.	.
COc1ccc(/C=C/C(Cc2cccc(C(C)=O)c2)c2ccc(C)cc2)cc1 (stereo unspecified)	.	.	.	.	4.5	.	.	.
O=C(/C=C/c1ccc2c(c1)OCO2)N1CCOCC1	69.9	-2.6	3.5	-4.0	3.3	6.9	.	.
NS(=O)(=O)c1ccc(-c2ccc(/C=C3\C(=O)Nc4cc(Cl)ccc43)o2)cc1	84.8	6.4	2.8	-3.1	46.1*	19.5	26.4	20.8*
Cc1ccc(Oc2nc(CN3CCOCC3)nc3sc4c(c23)CCC(C)C4)cc1 (stereo unspecified)	111.4	-7.0	1.4	-2.1	-3.0	3.3	.	.
Cc1ccc(-c2ccc(/C=N/NC(=S)Nc3ccccc3)o2)cc1[N+](=O)[O-]	95.7	-2.8	3.2	-1.5	42.5*	26.6	34.0	15.9*
CCOC(=O)N(C)[C@H]1C[C@H]2c3[nH]c4ccccc4c3CCN2C(=O)[C@H]1[C@H](C)O	.	.	1.4	.	3.6	.	.	.
COc1ccccc1C(=O)Nc1ccc(C(=O)Nc2ccccc2C(=O)O)cc1	110.1	4.1	0.7	-4.5	42.2*	3.9	59.8*	20.4*
COc1ccc(-c2nc3ccccn3c2C=O)cc1	97.4	-0.2	1.8	-1.7	-4.1	2.0	.	.
O=c1ccc2cc3c([nH]c4ccc(Br)cc43)oc-2c1O	70.1	42.6*	2.3	-1.1	100.4*	16.9	91.7*	68.0*
COc1cc(C(=O)Nc2c(C(=O)O)[nH]c3ccc(Br)cc23)cc(OC)c1OC	97.8	8.4	0.3	-3.7	83.8*	0.5	78.2*	40.3*
O=S(=O)(Nc1ncccn1)c1ccc(NC(=S)N2CCN(c3cccc(C(F)(F)F)c3)CC2)cc1	107.1	5.8	-0.5	-4.2	49.9*	18.2	58.6*	15.6*
COc1ccccc1C1C2=C(N=c3s/c(=C/c4cccc(OCC(=O)O)c4)c(=O)n31)c1ccccc1CC2 (stereo unspecified)	.	5.0	3.1	-9.5	59.3*	26.3	77.8*	43.1*
CCOC(=O)C1=C(C)N=c2s/c(=C\c3cccc(OCC(=O)O)c3)c(=O)n2C1c1ccccc1 (stereo unspecified)	91.8	1.9	0.4	-0.9	75.7*	8.4	74.8*	36.3*
O=C(CCc1ccccc1)N[C@H]1[C@H](O)CCC[C@@]12C(=O)N(Cc1ccccc1)c1ccc(-c3ccccc3)cc12	.	.	.	.	9.2	.	.	.
O=C(CCN1C(=O)/C(=C\c2cccs2)SC1=S)Nc1ccc(C(=O)O)cc1	110.0	7.2	-0.2	-4.0	54.8*	6.8	39.7*	11.0*
O=C(O)COc1ccccc1C=NNc1ccc([N+](=O)[O-])cc1S(=O)(=O)Nc1ccc(Cl)cc1	121.3	17.4	1.9	6.7	88.0*	9.5	90.7*	69.1*
N#C/C(=N\Nc1cccc(C(F)(F)F)c1)C(=O)c1ccsc1	116.0	12.5	1.1	-2.0	75.8*	-2.7	56.0*	18.3*
